Data: PubChem BioAssay
The source made the active and inactive calls. Unless noted, no rule for the calls is given here.

Key:
[1] = A549 cell viability effects, profiling panel, calcein-AM fluorescence, 48 h, basal (AID 1162); details: higher = more signal; also: test concentration not given here
[2] = adipocyte viability effects, profiling panel, cell-based, 3T3-L1 adipocytes, calcein-AM fluorescence, 48 h, basal (AID 1163); details: 3T3-L1 adipocytes viability, higher = more signal; also: test concentration not given here
[3] = HepG2 cell viability effects, profiling panel, calcein-AM fluorescence, 48 h, basal (AID 1164); details: higher = more signal; also: test concentration not given here
[4] = MM1S cell viability effects, profiling panel, calcein-AM fluorescence, 48 h, basal (AID 1165); details: higher = more signal;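 also: viability of MM1S multiple myeloma cells under basal unstimulated conditions; test concentration not given here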
[5] = basal RPMI8226 viability, no added stimulus, profiling panel, cell-based, calcein-AM fluorescence, 48 h, PK04 Diversity Set (AID 1166); details: RPMI8226 myeloma viability, higher = more signal;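 also: cells grown under basal conditions without added stimulus; test concentration not given here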
[6] = basal HepG2 mitochondrial membrane potential changes, profiling panel, cell-based, JC-1 fluorescence, 24 h, 100 nL compound (AID 1167); details: higher = more signal; also: test concentration not given here
[7] = basal 3T3-L1 adipocyte mitochondrial potential changes, profiling panel, cell-based, JC-1 fluorescence, 3T3-L1 adipocytes, 24 h, 100 nL compound (AID 1168); details: JC-1 mitochondrial fluorescence, higher = more signal, called active from +8 up or from −8 down; also: test concentration not given here
[8] = basal RPMI8226 mitochondrial membrane potential changes, profiling panel, cell-based, JC-1 fluorescence, 24 h, 100 nL compound (AID 1169); details: RPMI8226 myeloma, JC-1 mitochondrial potential fluorescence, higher = more signal; also: test concentration not given here
[9] = basal MM1S mitochondrial membrane potential changes, profiling panel, cell-based, JC-1 fluorescence, 24 h, 100 nL compound (AID 1170); details: higher = more signal; also: test concentration not given here
[10] = A549 lung cancer cell viability effects, profiling panel, resazurin fluorescence, 24 h, PK04 Diversity Set (AID 1171); details: higher = more signal, called active from +8 up or from −8 down; also: test concentration not given here
[11] = HepG2 liver cancer cell viability effects, profiling panel, resazurin fluorescence, 24 h, PK04 Diversity Set (AID 1172); details: higher = more signal; also: test concentration not given here
[12] = basal S. cerevisiae growth modulation, no modifier, primary screen, OD600, strain BY4716, 24 h, basal condition (AID 1173); details: OD600, 24 h, higher = more signal, called active from +8 up or from −8 down
[13] = MM1S myeloma cell viability, profiling panel, resazurin fluorescence, basal, 24 h, PK04 Diversity Set (AID 1174); details: higher = more signal, called active from +8 up or from −8 down;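 also: MM1S multiple myeloma cell line; test concentration not given here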
[14] = biological target: Dihydroorotate dehydrogenase (quinone), mitochondrial (Plasmodium falciparum (isolate 3D7)) (UniProt Q08210); experiment: PfDHODH enzyme inhibitors, primary screen, biochemical, C-terminal His tag, absorbance 600 nm (AID 1175); details: DCIP absorbance 600 nm, higher = more signal, called active from +8 up or from −8 down;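 also: recombinant parasite enzyme with a five histidine tag at its C terminus; test concentration not given here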
[15] = P. aeruginosa biofilm formation inhibitors, primary screen, strain PAO1, LB-PBS medium, absorbance 600 nm (AID 1176); also: test concentration not given here; details: P. aeruginosa PAO1 growth/biofilm, A600, 12 h; higher = more signal
[16] = S. cerevisiae RM11-1a growth modifiers, primary screen, strain RM11-1a, OD600, basal, 24 h (AID 1177); details: OD600, 24 h, higher = more signal, called active from +8 up or from −8 down;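 also: cultures grown under basal conditions with no added stressor; test concentration not given here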
[17] = E. coli acrAB mutant growth effects, primary screen, E. coli filamentation inducers, strain DRC39, OD650, 24 h (AID 1178); details: higher = more signal, called active from +8 up or from −8 down;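 also: growth measured as culture turbidity by optical density at 650 nm; test concentration not given here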
[18] = E. coli acrAB mutant growth effects, primary screen, E. coli filamentation inducers, strain DRC39, OD650, 48 h (AID 1179);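 also: screen aims at cell division blockers that make cells filament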; details: E. coli DRC39 delta-acrAB growth, higher = more signal, called active from +8 up or from −8 down
[19] = RPMI8226 myeloma cell viability, profiling panel, resazurin fluorescence, basal, 24 h, PK04 Diversity Set (AID 1180); details: higher = more signal;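 also: RPMI8826 multiple myeloma cell line at 5000 cells per well; test concentration not given here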
[20] = biological target: E3 ubiquitin-protein ligase XIAP (Homo sapiens) (UniProt P98170); experiment: XIAP binders, primary screen, biophysical, small-molecule microarray, fluorescence 635 nm (AID 1181); details: small-molecule microarray binding, higher = more signal;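 also: score merges 667 nm emission and signal to noise over triplicate slides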
Sequence of E3 ubiquitin-protein ligase XIAP (Homo sapiens) (P98170 whole entry, looked up): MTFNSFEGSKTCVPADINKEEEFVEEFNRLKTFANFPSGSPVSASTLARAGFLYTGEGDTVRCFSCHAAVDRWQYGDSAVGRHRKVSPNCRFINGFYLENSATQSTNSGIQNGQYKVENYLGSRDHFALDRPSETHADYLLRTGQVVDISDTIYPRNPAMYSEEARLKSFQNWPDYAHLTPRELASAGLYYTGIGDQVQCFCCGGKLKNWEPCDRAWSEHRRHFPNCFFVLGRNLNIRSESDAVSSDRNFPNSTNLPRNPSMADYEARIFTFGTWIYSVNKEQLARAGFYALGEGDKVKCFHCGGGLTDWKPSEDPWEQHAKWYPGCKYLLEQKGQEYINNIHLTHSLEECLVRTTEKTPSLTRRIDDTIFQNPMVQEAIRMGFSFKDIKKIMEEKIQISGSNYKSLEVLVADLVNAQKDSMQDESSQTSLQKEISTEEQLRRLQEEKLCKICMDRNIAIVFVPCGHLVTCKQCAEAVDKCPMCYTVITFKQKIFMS

Sequence of Dihydroorotate dehydrogenase (quinone), mitochondrial (Plasmodium falciparum (isolate 3D7)) (Q08210 whole entry, looked up): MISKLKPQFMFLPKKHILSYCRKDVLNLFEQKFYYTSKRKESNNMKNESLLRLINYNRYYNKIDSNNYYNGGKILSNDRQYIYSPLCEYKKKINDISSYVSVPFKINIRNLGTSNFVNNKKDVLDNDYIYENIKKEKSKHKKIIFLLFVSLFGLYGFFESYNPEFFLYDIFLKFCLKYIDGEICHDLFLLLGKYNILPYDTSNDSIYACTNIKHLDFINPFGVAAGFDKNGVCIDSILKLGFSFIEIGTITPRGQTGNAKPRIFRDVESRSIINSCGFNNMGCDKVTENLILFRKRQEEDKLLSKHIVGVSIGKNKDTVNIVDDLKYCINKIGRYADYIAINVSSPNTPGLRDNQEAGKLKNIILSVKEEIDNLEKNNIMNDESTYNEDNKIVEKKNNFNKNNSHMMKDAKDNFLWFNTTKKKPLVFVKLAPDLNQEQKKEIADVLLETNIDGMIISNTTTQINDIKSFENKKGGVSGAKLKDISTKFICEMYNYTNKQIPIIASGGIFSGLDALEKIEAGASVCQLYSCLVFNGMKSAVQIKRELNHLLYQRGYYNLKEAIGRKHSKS

Row | SMILES | z-score [1] | z-score [2] | z-score [3] | z-score [4] | z-score [5] | z-score [6] | z-score [7] | z-score [8] | z-score [9] | z-score [10] | z-score [11] | z-score [12] | z-score [13] | composite z-score [14] | z-score [15] | z-score [16] | z-score [17] | z-score [18] | z-score [19] | composite z-score [20]
1 | CN1C(=O)C2C=CC(C(O)C3=C[C@H]4C[C@@H](C3)C4(C)C)N(Nc3ccc([N+](=O)[O-])cc3[N+](=O)[O-])C2C1=O (stereo not given in full) | 0.895 | -0.535 | 0.436 | 0.017 | -0.481 | -0.661 | -1.35 (inactive) | -0.46 | -1.1 | -0.227 (inactive) | -0.241 | 0.473 (inactive) | -0.569 (inactive) | -0.0042 (inactive) | 0.434 (inactive) | 1 (inactive) | -0.146 (inactive) | -0.476 (inactive) | 0.116 | 0.772
2 | CCCCN1CC=CC23O[C@@H]4C=CCCOC(=O)C4[C@H]2C(=O)N(CCCO)[C@@H]3C1=O (stereo not given in full) | 0.146 | 1.53 | -0.365 | 0.438 | -0.913 | -0.798 | -0.562 (inactive) | -0.781 | -0.148 | -0.834 (inactive) | -0.341 | -1.09 (inactive) | -0.404 (inactive) | -3.94 (inactive) | -0.565 (inactive) | 0.0943 (inactive) | -1.54 (inactive) | -1.34 (inactive) | -0.937 | 0.268
3 | COC(=O)[C@@]1(Cc2ccc(OC)cc2)[C@H]2c3cc(C(=O)N(C)C)n(Cc4ccc(OC)c(OC)c4)c3C[C@H]2CN1C(=O)c1ccccc1 | -1.72 | -0.204 | -1.18 | -1.32 | -2.07 | 0.297 | -1.29 (inactive) | -0.605 | -1.11 | -1.35 (inactive) | -0.962 | 2.46 (inactive) | -1.67 (inactive) | 0.697 (inactive) | 0.964 (inactive) | 2.19 (inactive) | -0.558 (inactive) | 0.0309 (inactive) | -2.28 | 0.124
4 | C=C(COC)C(=O)CC[C@@H](OC(=O)c1ccccc1-c1ccccc1C(=O)O)c1ccc(CO)o1 | -1.46 | -0.736 | -2.67 | -1.69 | -0.883 | -2.74 | 0.429 (inactive) | -0.323 | -0.857 | -1.03 (inactive) | -0.731 | -17.9 (active) | -0.0674 (inactive) | -6.3 (inactive) | 0.85 (inactive) | -21.6 (active) | 0.163 (inactive) | -0.171 (inactive) | 0.62 | 0.294
5 | COCCCNC(=O)[C@@]1(Cc2ccccc2I)c2ccccc2C(=O)N(Cc2ccccc2)[C@H]1c1ccc(CO)cc1 | 0.954 | 0.387 | 0.828 | -0.657 | -1.25 | 1.71 | -0.432 (inactive) | -0.136 | 0.651 | 1.67 (inactive) | 0.348 | 0.346 (inactive) | 1.01 (inactive) | 1.17 (inactive) | -0.205 (inactive) | 2.28 (inactive) | 0.322 (inactive) | -0.15 (inactive) | 1.5 | -0.193
6 | Cc1ccc(S[C@]2(C(=O)NCCCN(C)C)CC(=O)N(Cc3ccccc3)[C@@H]2c2ccc(CO)cc2)cc1 | 0.931 | -0.084 | -0.569 | -0.569 | -1.12 | 0.816 | -0.946 (inactive) | -0.718 | 0.706 | 0.516 (inactive) | -0.519 | -0.686 (inactive) | 0.833 (inactive) | -0.336 (inactive) | 0.317 (inactive) | -0.358 (inactive) | -0.194 (inactive) | -0.435 (inactive) | 0.63 | -0.185
7 | C=CC[C@@]1(C(N)=O)N=C(c2ccc(OCCCO)cc2)O[C@@H]1c1ccccc1N=[N+]=[N-] | 1.38 | 1.01 | 0.314 | -0.35 | -0.0394 | -0.00877 | 0.875 (inactive) | -0.327 | 0.759 | 1.02 (inactive) | 0.895 | -1.08 (inactive) | 0.694 (inactive) | 0.832 (inactive) | 0.401 (inactive) | 0.178 (inactive) | 0.951 (inactive) | -0.0342 (inactive) | 0.502 | 0.0896
8 | CC(C)NC(=O)[C@@]1(c2ccc([N+](=O)[O-])cc2)CC(=O)N(C(C)C)[C@@H]1c1ccc(CO)cc1 | 1.19 | 0.63 | 0.959 | 0.385 | 1.38 | 0.763 | 0.481 (inactive) | -1.03 | -0.228 | -1.1 (inactive) | -0.864 | 0.347 (inactive) | -0.972 (inactive) | -1.53 (inactive) | 1.13 (inactive) | -1.58 (inactive) | 0.423 (inactive) | 1.17 (inactive) | -0.792 | -0.369
9 | CC(C)OC(=O)C1=CCC(c2cccc(Cl)c2)O1 (stereo not given) | -1.14 | 0.102 | -0.582 | -1.57 | -1.58 | -0.231 | -0.076 (inactive) | 0.923 | -1.99 | 1.09 (inactive) | 0.195 | -5.96 (inactive) | 0.242 (inactive) | -0.582 (inactive) | 0.905 (inactive) | -2.25 (inactive) | -0.138 (inactive) | 0.143 (inactive) | -0.501 | -0.197
